# About 2,100 (0.66%) of roughly 320,000 compounds were called active. Inconclusive results (about 53%) are left out. The call rests on the fitted dose curve; in most records, active means well fitted inhibition curve with a large enough effect in the signal ratio, with a control signal flat (not every such curve was filed as active); inconclusive means small, poorly fitted or top-dose-only effect, or effect the other way, or a change in a side signal; inactive means flat fitted curve, though single readings scatter; the % refers to the signal ratio. The entries come from a sample that favours actives as a whole.
# Assay: qHTS Assay for Lipid Storage Modulators in Drosophila S3 Cells;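 on cell number change: cells counted by Cell Tracker Red CMTPX staining in the red channel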; on lipid storage change, negative = inhibition: on the % scale 0 is the no-effect control and ±100 the full control effect
# Conditions: BODIPY lipid droplet fluorescence, 18-24 h, cells fed with added oleic acid; cell number change: measured here: cell count max response; series mostly up to 46.1 µM; lipid storage change, negative = inhibition: at the top concentration
# Outline: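 Drosophila S3 cells loaded with oleic acid (400 uM, as added) and compounds at several concentrations; lipid droplets imaged by 488-nm laser-scanning cytometry, 500–530 nm intensity and object ratio to cell channel. Percent activity normalized to 20 uM Triacsin C.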
# Potency means the concentration at half of the fitted maximal effect.
SMILES,"lipid storage change, negative = inhibition",cell number change [%],Potency,outcome
COc1ccc(N2CCN(C(=O)c3ccc4c(=O)n(CCc5ccc(OC)c(OC)c5)c(=O)[nH]c4c3)CC2)cc1,,-0.645,,inactive
COC(=O)C(NC(=O)c1ccc(F)cc1)(Nc1ncc(S(=O)(=O)c2ccc([N+](=O)[O-])cc2)s1)C(F)(F)F (stereo unspecified),5.96% (inactive),0.5,,
O=C1c2cccc3cccc(c23)C(=O)N1c1cccnc1,-3.65% (inactive),-10.8,,
O=C1c2ccccc2C(=O)N1Cc1ccccc1F,,22.2,29.1 µM (active),
O=C(Nc1cccc(F)c1)c1cccc(S(=O)(=O)N2CCOCC2)c1,-3.69% (inactive),-12.5,,
CC12CN3CCN(CC(C3)C1(O)CN1CCOCC1)C2 (stereo unspecified),,0.875,4.61 µM (active),
COc1ccc(CNC(=O)CCn2c(=O)c3cccn3c3ccc(F)cc32)cc1,,-3.83,5.8 µM (active),
CC1CC(C)CN(C(=O)COC(=O)Cc2c[nH]c3ccccc23)C1 (stereo unspecified),,,,inactive
O=S(=O)(c1cccc2nsnc12)N1CCN(C/C=C/c2ccccc2)CC1,24.3% (inactive),7.87,,
Cc1ccc(/C=C2\SC(=S)N(CCCC(=O)NNC(=O)c3ccccc3O)C2=O)cc1,-0.747% (inactive),17.7,,
O=c1[nH]c(/C=C/c2ccccc2F)nc2ccccc12,,,,inactive
O=C(c1cc(C2CC2)nn1-c1ccccc1)N1CCN(S(=O)(=O)c2cccc(F)c2)CC1,17.5% (inactive),16.5,,
O=C(NN1CCOCC1)c1cccc(Cl)c1,-1.82% (inactive),14.2,,
O=C(NNS(=O)(=O)c1ccccc1)c1cnn(-c2ccccc2)c1-n1cccc1,7.45% (inactive),9.3,,
CCN(c1ccccc1)S(=O)(=O)c1cc([N+](=O)[O-])ccc1N,0.407% (inactive),7.82,,
O=C(COC(=O)c1ccc(Cl)c(S(=O)(=O)N2CCCCC2)c1)NCC1CCCO1 (stereo unspecified),,18.1,,inactive
CC(C)(C)c1cc(C(=O)NNc2cc(C(F)(F)F)ccc2Cl)n(Cc2ccccc2)n1,,-27.1,25.9 µM (active),
O=C(CN(Cc1ccccc1)S(=O)(=O)c1ccccc1)N/N=C/c1ccc([N+](=O)[O-])cc1,13.5% (inactive),-4.65,,
CCOC(=O)N1CCN(c2c(N3CCN(c4ccc(OC)cc4)CC3)c(=O)c2=O)CC1,2.64% (inactive),5.73,,
O=C(NCC(c1ccccc1Cl)N1CCCC1)C1CCN(C(=O)Nc2ccccc2)CC1 (stereo unspecified),,-29.1,6.51 µM (active),
CCC(C)OC(=O)C1=C(C)OC23OC(N)=C(C#N)C12C(=O)c1ccccc13 (stereo unspecified),-4.01% (inactive),2.42,,
COc1ccc(C(=O)Nc2ccc(S(=O)(=O)N3CCCC3)cc2)c(OC)c1,,7.48,,inactive
COc1ccc(CCNC(=O)COc2ccc(S(=O)(=O)NC(C)C)cc2Cl)cc1OC,-26% (inactive),,,
O=C(N/N=C/c1ccco1)c1cc(-c2ccccc2)nc2ccccc12,,-7.31,29.1 µM (active),
COc1ccc(N=C2S/C(=C\c3cc(C)n(C)c3C)C(=O)N2C)cc1,-14.9% (inactive),20.4,,
COc1ccc(Nc2ccc([N+](=O)[O-])cn2)cn1,,-5.41,16.4 µM (active),
CCCCCCC(=O)Oc1ccc(N2C(=O)CCC2=O)cc1,0.0787% (inactive),-4.94,,

# Source: PubChem BioAssay AID2685 (National Center for Advancing Translational Sciences (NCATS), 2010)
